Our source for the outcome and Potency values is PubChem BioAssay (NCATS).

Results filed as inconclusive are left out. Active and inactive are the calls of the source. Calls come from the whole dose curve; as a rule, active = well fitted curve in the direction sought with a large enough effect; inconclusive = small, poorly fitted or top-dose-only effect, or another doubt; inactive = no such curve, though single readings can be large; an effect the other way counts as inactive or inconclusive.

The target of assay [1] is Methanococcus maripaludis chaperonin (MmCpn) (UniProt Q6LX38). Briefly: High-Throughput Screening for Modulators of Cytosolic Chaperonin Activity: MmCpn Primary Screen (AID 488978).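 Note: 50 nM MmCpn enzyme hydrolysing 30 µM ATP at 37 °C.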 To be noted: Purified MmCpn ATPase activity, ADP HTRF detection, 10 min; series mostly up to 76.9 µM. The method in brief:
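Measures ATPase turnover of the M. maripaludis chaperonin (50 nM final) against 30 uM ATP over 10 min at 37C, with compound added 5 min beforehand at room temperature. ADP is quantified by HTRF immunodetection.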

The target of assay [2] is Transient receptor potential cation channel subfamily V member 1 (Homo sapiens) (UniProt Q8NER1). Briefly: HTS Assay for Compounds that Act as Enhancers of the Vanilloid Receptor 1 (AID 488979). To be noted: TRPV1-expressing cells, enhancer of channel activity, stimulated with capsaicin at EC20; series mostly up to 41.7 µM. The method in brief: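 TRPV1-expressing cells loaded with Fluo-8 calcium dye; compounds added and calcium influx read kinetically for 3 min (agonist phase), then capsaicin at EC20 added and read 2 min more for enhancement. Fluorescence ex 480/em 520 nm.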
Transient receptor potential cation channel subfamily V member 1 (Homo sapiens), sequence (Q8NER1 whole entry, looked up): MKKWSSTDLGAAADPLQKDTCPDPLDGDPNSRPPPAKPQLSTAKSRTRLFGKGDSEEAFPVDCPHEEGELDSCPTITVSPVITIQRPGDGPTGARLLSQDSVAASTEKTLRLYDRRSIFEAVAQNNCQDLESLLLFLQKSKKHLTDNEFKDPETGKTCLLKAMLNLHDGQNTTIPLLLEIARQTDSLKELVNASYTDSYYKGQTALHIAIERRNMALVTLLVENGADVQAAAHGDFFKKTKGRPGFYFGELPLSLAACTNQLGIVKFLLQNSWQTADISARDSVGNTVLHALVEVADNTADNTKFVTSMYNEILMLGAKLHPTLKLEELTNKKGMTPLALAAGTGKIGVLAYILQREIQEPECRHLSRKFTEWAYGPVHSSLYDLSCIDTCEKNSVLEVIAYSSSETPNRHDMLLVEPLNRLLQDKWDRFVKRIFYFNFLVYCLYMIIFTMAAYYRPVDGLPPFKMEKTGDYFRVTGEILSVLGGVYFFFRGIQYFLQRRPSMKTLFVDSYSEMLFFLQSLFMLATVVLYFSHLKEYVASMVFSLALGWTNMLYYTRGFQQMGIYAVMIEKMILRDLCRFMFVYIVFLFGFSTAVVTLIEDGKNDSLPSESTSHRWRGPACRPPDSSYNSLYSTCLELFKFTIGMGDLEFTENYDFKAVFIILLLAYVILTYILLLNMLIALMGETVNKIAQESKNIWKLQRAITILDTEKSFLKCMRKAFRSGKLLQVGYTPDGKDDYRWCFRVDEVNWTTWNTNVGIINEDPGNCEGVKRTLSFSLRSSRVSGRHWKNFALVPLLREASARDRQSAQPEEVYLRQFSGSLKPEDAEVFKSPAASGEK

Assay [3] deals with D(1A) dopamine receptor (Homo sapiens) (UniProt P21728). Briefly: HTS Assay for Allosteric Agonists of the Human D1 Dopamine Receptor: Primary Screen for Agonists (AID 488981). Note: potency is the fitted concentration of half-maximal effect. As to conditions: Inducible HEK293 T-REx D1 cells, calcium-flux fluorescence, 180 s kinetic; series mostly up to 41.8 µM. The method, boiled down:
(§1)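 Tetracycline-induced HEK293 T-REx cells force-coupled to calcium signalling were incubated overnight at 30 C and dye-loaded at room temperature. Calcium flux over 180 s after compound addition flagged agonists; a further 180 s read after EC20 dopamine flagged potentiators.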

Assay [4] has the same target. Briefly: HTS Assay for Allosteric Agonists of the Human D1 Dopamine Receptor: Primary Screen for Potentiators (AID 488982). As to conditions: HEK293 T-REx D1 inducible cells, calcium flux, kinetic fluorescence; series mostly up to 8.37 µM. The method in brief: as §1
For assay [5] the target is unchanged. Briefly: HTS Assay for Allosteric Agonists of the Human D1 Dopamine Receptor: Primary Screen for Antagonists (AID 488983).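 Note: calcium flux response to an EC80 dopamine challenge measured with no-wash dye; nearly all actives have a fitted effect of over 65% in size.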 As to conditions: D1 receptor cell assay, antagonist mode, qHTS titration; series mostly up to 41.8 µM. The method in brief:
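Calcium flux readout, no-wash dye, inducible HEK293 T-REx D1 line (force-coupled). Compound added after 10 s baseline, 180 s kinetic read; then dopamine at EC80, further 180 s read.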

A short description of assay [6]: Validation screen for small molecules that induce genotoxicity in human embryonic kidney (HEK293T) cells expressing luciferase-tagged ELG1 (AID 493106). To be noted: luminescence; series mostly up to 46.1 µM. The method, boiled down:
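qHTS format; 2,000 HEK293T ELG1-luc cells/well; 23 nL compound via pin tool; 16 hr, 37 °C/5% CO2; ONE-Glo, 30 min RT; luminescence read.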

Assay [7] has as its target ATPase family AAA domain-containing protein 5 (Homo sapiens) (UniProt Q96QE3). Briefly: Validation screen for small molecules that inhibit ELG1-dependent DNA repair in human embryonic kidney (HEK293T) cells expressing luciferase-tagged ELG1 (AID 493107). Note: nearly all actives have a fitted effect of over 70% in size. Note: potency is the fitted concentration of half-maximal effect. To be noted: HEK293T ELG1-luciferase level, luminescence, 5-fluorouridine co-treatment, 16 h; series mostly up to 46.1 µM. The method in brief:
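ELG1-luciferase HEK293T reporter; 5-fluorouridine + compound/DMSO, 16 hr, 37 °C, 5% CO2; ONE-Glo 30 min RT; luminescence read, qHTS format.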

In assay [8] the target is Thyrotropin receptor (Homo sapiens) (UniProt P16473). Description: qHTS Assay for Antagonists of the Thyroid Stimulating Hormone Receptor (AID 488980). To be noted: TSHR-expressing cells, cAMP antagonist read-out; series mostly up to 57.5 µM. The method in brief: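 Cells expressing human TSHR (HEK293) are dispensed in HBSS/HEPES containing 70 uM RO 20-1724, compound is added, then TSH at EC80 (4 nM final). Antibody in lysis buffer follows, 30 minutes at room temperature before HTRF detection.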
Thyrotropin receptor (Homo sapiens), sequence (P16473 whole entry, looked up): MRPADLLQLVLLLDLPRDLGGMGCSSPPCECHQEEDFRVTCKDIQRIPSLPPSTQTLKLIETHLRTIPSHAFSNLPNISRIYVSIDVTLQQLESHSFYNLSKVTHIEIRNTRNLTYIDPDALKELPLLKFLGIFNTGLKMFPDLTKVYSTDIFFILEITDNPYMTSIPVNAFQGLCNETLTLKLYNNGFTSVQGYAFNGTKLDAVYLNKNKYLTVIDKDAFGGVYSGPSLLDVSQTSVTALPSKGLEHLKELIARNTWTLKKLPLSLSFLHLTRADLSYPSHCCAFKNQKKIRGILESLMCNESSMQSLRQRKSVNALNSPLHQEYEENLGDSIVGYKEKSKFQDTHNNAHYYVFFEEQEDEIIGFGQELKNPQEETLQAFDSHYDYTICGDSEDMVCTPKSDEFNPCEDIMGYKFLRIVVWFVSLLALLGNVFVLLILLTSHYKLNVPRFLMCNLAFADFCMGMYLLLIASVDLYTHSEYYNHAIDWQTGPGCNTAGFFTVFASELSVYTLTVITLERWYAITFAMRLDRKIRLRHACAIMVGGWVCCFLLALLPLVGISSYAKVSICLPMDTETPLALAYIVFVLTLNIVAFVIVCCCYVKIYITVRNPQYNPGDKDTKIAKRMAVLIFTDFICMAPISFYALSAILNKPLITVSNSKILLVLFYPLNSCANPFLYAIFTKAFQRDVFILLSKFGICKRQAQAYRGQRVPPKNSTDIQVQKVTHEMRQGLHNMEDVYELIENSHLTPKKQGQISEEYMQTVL

In assay [9] the target is ATP-dependent 6-phosphofructokinase (Trypanosoma brucei brucei) (UniProt O15648). Briefly: qHTS Assay to Find Inhibitors of T. brucei phosphofructokinase: hit validation (AID 492961).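 Note: luminescence reports ADP formed as PFK phosphorylates fructose-6-phosphate with ATP.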 As to conditions: T. brucei PFK, ADP-Glo luminescence; series mostly up to 51.4 µM. The method in brief: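 PFK 1.25 nM, F6P 0.5 mM, ATP 0.1 mM, MgCl2 5 mM, 0.1 M TEA pH 8.0, Tween20 0.01%, BSA 0.1%; 45 min RT. ADP-Glo two-step detection, luminescence. qHTS titration; curve fitting with curve-class categorization.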
ATP-dependent 6-phosphofructokinase (Trypanosoma brucei brucei), sequence (O15648 whole entry, looked up): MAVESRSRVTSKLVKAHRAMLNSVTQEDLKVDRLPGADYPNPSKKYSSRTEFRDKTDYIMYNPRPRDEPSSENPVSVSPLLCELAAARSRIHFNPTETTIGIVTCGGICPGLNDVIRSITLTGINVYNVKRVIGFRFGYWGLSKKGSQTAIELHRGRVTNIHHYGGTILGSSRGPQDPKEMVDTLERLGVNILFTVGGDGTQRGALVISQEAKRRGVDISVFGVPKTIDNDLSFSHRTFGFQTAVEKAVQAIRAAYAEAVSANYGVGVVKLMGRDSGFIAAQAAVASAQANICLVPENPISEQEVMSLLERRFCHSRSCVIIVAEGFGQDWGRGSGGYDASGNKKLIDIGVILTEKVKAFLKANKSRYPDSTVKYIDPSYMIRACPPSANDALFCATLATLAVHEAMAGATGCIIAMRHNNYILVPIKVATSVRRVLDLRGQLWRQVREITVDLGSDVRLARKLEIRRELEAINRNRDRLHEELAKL

Methanococcus maripaludis chaperonin (MmCpn), sequence (Q6LX38 1-543): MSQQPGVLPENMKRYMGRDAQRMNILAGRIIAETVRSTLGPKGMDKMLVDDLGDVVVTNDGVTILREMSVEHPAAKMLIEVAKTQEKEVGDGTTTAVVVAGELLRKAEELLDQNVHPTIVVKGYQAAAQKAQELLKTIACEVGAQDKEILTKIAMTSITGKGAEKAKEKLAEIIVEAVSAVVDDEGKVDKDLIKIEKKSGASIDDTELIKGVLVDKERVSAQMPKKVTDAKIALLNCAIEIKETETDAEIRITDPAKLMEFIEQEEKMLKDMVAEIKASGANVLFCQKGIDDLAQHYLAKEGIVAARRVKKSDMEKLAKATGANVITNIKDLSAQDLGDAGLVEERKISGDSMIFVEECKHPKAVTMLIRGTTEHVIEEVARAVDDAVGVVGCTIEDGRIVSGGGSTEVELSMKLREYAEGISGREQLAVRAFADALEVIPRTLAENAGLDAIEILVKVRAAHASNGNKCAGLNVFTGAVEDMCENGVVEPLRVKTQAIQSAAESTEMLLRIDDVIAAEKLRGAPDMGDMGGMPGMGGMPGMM
D(1A) dopamine receptor (Homo sapiens), sequence (P21728 whole entry, looked up): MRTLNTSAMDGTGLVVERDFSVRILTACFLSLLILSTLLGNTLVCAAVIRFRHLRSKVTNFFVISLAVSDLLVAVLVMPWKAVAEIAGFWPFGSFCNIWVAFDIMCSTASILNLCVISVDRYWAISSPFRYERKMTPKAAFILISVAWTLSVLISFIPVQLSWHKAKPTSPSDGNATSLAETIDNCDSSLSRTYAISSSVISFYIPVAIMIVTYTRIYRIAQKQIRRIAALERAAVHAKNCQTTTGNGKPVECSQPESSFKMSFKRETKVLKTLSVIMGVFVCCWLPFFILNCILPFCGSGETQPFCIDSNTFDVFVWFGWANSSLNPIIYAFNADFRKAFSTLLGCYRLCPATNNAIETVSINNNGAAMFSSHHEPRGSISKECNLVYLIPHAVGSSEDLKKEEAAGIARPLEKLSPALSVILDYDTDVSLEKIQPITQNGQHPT
ATPase family AAA domain-containing protein 5 (Homo sapiens), sequence (Q96QE3 whole entry, looked up, the tested form may be a part): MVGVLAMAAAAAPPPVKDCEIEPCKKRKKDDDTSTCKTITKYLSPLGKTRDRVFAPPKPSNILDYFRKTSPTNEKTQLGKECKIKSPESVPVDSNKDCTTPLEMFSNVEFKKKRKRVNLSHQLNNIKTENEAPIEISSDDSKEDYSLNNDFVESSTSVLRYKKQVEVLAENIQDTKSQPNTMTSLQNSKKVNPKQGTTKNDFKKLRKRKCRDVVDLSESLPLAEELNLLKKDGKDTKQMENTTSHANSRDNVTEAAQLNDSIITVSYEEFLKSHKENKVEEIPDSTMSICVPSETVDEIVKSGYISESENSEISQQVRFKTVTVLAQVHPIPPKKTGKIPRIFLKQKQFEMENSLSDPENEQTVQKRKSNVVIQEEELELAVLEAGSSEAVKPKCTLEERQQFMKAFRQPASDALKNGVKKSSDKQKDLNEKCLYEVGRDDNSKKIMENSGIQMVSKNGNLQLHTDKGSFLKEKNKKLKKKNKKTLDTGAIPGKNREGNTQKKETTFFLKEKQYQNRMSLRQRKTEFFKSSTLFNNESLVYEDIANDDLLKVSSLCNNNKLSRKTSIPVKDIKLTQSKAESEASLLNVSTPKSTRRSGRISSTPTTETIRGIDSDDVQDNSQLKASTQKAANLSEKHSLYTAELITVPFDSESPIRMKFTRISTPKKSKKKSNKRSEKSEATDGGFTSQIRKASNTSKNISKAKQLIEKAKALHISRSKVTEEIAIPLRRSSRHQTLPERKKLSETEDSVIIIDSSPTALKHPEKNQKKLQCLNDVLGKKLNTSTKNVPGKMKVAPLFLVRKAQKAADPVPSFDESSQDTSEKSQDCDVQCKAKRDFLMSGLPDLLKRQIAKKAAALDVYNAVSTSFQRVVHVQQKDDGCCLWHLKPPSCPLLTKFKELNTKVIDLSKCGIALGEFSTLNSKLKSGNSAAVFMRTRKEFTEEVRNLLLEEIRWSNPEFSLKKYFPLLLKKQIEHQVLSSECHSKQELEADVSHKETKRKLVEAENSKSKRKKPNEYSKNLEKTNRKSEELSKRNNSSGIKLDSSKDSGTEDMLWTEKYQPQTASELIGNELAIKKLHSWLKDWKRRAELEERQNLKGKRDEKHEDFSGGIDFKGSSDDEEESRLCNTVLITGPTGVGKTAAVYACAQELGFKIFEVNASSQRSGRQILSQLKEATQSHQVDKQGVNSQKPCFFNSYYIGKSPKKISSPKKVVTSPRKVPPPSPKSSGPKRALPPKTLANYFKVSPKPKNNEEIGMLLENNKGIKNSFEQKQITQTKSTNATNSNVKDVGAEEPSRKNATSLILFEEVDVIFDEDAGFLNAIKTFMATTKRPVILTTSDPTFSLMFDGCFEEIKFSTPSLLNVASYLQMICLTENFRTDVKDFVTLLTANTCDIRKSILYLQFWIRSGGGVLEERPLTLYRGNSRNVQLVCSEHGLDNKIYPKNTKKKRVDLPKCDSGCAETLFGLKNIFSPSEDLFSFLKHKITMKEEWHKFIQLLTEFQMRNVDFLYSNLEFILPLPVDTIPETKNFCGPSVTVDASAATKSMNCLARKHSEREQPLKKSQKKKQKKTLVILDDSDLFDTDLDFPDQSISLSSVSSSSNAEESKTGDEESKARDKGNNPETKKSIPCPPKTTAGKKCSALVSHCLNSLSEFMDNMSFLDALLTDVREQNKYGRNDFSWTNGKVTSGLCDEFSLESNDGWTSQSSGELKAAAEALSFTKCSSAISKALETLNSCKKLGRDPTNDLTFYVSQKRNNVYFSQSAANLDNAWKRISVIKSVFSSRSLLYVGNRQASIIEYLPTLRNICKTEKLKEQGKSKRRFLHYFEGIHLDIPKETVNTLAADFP

As for `CO[C@@]1(NC(=O)CSCC#N)C(=O)N2C(C(=O)O)=C(CSc3nnnn3C)CS[C@@H]21`, the outcome in assay [1] and in assay [2] was inactive. For the same compound, the Potency entry in [3], in assay [4], in [5], in [6] and in assay [7] was “inactive” throughout.

Take `Nc1nc(N)c2nc(-c3ccccc3)c(N)nc2n1`: the result in [2] and in assay [8] was inactive. Also, the Potency entry in assay [3] and in assay [4] was “inactive” throughout.

Turning to `CCOC(=O)C1=C(C)NC(C)=C(C(=O)OC)C1c1cccc([N+](=O)[O-])c1` (stereo unspecified), the compound was called inactive in [1] and in assay [2]. Also, the Potency entry in assay [3] and in assay [6] was “inactive” in each case.

With `CN(C)[C@@H]1C(=O)C(C(N)=O)=C(O)[C@@]2(O)C(=O)C3=C(O)c4c(O)ccc(Cl)c4[C@@H](O)[C@H]3C[C@@H]12`, in assay [1], the result was inactive. The Potency result in [3], in assay [4], in assay [5], in [6] and in assay [7] was “inactive” in each case.

`C(=C\c1ccccc1)/CN1CCN(C(c2ccccc2)c2ccccc2)CC1`: the compound was classed as inactive in assay [1], in assay [2] and in assay [8]. Moreover, the Potency result in assay [3], in [4], in assay [6] and in [7] was “inactive” throughout.

Consider `CC(C)(C)c1ccc(C(=O)CCCN2CCC(OC(c3ccccc3)c3ccccc3)CC2)cc1`, for which the Potency result in [3] and in [6] was “inactive” throughout. In addition, in assay [9], the outcome was inactive.

Regarding `Cc1cc(C)c(/C=C2\C(=O)Nc3ccccc32)[nH]1`, the result in assay [1] and in assay [9] was inactive. Also, in assay [3], the Potency is 15.8 µM (active). Also, the Potency result in assay [4] and in assay [6] was “inactive” in each case.

On to `COC(=O)C1=C(C)NC(C)=C(C(=O)OCCN(C)Cc2ccccc2)C1c1cccc([N+](=O)[O-])c1` (stereo unspecified), for which the result in assay [2] and in [8] was inactive. In addition, the Potency entry in assay [3], in assay [4] and in assay [6] was “inactive” throughout. Besides, in assay [7], the Potency is 16.4 µM (active).

For `CCCN1C[C@H](CSC)C[C@@H]2c3cccc4[nH]cc(c34)C[C@H]21`, the compound was called inactive in [1], in assay [2] and in [8]. Further, the Potency result in [3], in [4], in assay [6] and in assay [7] was “inactive” each time.

As for `CCCCOCCOCCOCc1cc2c(cc1CCC)OCO2`, in assay [9], the outcome was inactive.

As to `COCC(=O)O[C@]1(CCN(C)CCCc2nc3ccccc3[nH]2)CCc2cc(F)ccc2[C@@H]1C(C)C`, the result in assay [1], in assay [8] and in [9] was inactive. The Potency result in assay [4] and in assay [6] was “inactive” each time. Further, in [7], the Potency is 18.3 µM (active).
